Source: ChEMBL document CHEMBL4513216, “Probing the Open Global Health Chemical Diversity Library for Multistage-Active Starting Points for Next-Generation Antimalarials” (ACS Infect Dis, 2020)
Hit rate of the full screen: of about 69,000 compounds, about 8,600 (12%) showed an effect of 50% or more. This excerpt belongs to a sample that is enriched for strong results.

The compounds below were run on Plasmodium berghei (assay: Screen against P. berghei liver stage (PbLuc), transformed with Luciferase, at 10uM). Details: tested at 10 uM.
Type: functional, HepG2

**Q.** With `CC(C)c1nccn1C1CCCN(C(=O)c2cc(C(N)=O)cs2)C1` (stereo not drawn) as the compound, how does the INHIBITION read?
**A.** Its INHIBITION is 35.3%.

**Q.** How did the INHIBITION turn out when `O[C@@H]1CCN(CC2CCOC2)[C@H]1Cc1ccccc1` (stereo partly drawn) was run?
**A.** Its INHIBITION is 46.7%.

**Q.** `CCc1nccn1-c1cccc(C2CCCN(C3CCCCC3)C2)n1` (stereo not drawn) was tested. Which INHIBITION did it give?
**A.** Its INHIBITION is 24.8%.

**Q.** Which INHIBITION does the source give for `Cc1cnn(C2CCCN(C(=O)Cc3cn4ccsc4n3)C2)c1` (stereo not drawn) here?
**A.** The INHIBITION was -9%.

**Q.** How did the INHIBITION turn out when `CC(C)N(C)C(=O)c1ccc(CNc2ncc(C#N)cc2Cl)cc1` was run?
**A.** Its INHIBITION is 44.5%.

**Q.** Which INHIBITION does the source give for `Cn1nc(N2CCCC(C(=O)Nc3nccs3)C2)ccc1=O` (stereo not drawn) here?
**A.** Its INHIBITION is 21.5%.

**Q.** For `Cc1cc(C[C@@H]2CCC[C@H]2NCc2ccccc2C)on1`, which INHIBITION is on record?
**A.** The INHIBITION was 44.1%.

**Q.** How did the INHIBITION turn out when `Cc1cc(CN2CCN(C(=O)CCc3cccs3)CC2)on1` was run?
**A.** Its INHIBITION is -9.08%.

**Q.** `CCSCc1ccc(C(=O)N2CCCN(CC)CC2)cc1` was tested. Which INHIBITION did it give?
**A.** Its INHIBITION is 47%.

**Q.** `Cc1ccc(-n2cc(CN3CCOCC3)c(-c3cccc(C)c3)n2)cc1` was tested. Which INHIBITION did it give?
**A.** The INHIBITION was 56.1%.

**Q.** With `CCOC(CC)C(=O)NCCC(=O)N1CCN(c2ccccn2)CC1` (stereo not drawn) as the compound, how does the INHIBITION read?
**A.** Its INHIBITION is -36.3%.

**Q.** `Cc1ncc(C(=O)NC2CCN(CCOc3ccc(Br)cc3)CC2)s1` was tested. Which INHIBITION did it give?
**A.** Its INHIBITION is 88.6%.

**Q.** With `Cc1cc(Oc2ccccc2C)nc(C2CCCN2)n1` (stereo not drawn) as the compound, how does the INHIBITION read?
**A.** The INHIBITION was 4.41%.

**Q.** For `CCn1ccnc1CN1CCN(Cc2cccc(C#N)c2)CC1`, which INHIBITION is on record?
**A.** Its INHIBITION is 68.8%.

**Q.** `CCC(C)N(Cc1cnc(NC(C)C)nc1)Cc1ccsc1` (stereo not drawn) was tested. Which INHIBITION did it give?
**A.** The INHIBITION was 30.4%.

**Q.** For `CCCc1noc(C(C)N(CC)Cc2ccco2)n1` (stereo not drawn), which INHIBITION is on record?
**A.** Its INHIBITION is -30.5%.

**Q.** For `Cc1cc(C)n(CCN2CCN(C(=O)c3ccc(Br)o3)CC2)n1`, which INHIBITION is on record?
**A.** Its INHIBITION is -13.3%.

**Q.** With `CC(C)n1c(C(=O)N2CCCC2)nc2c1CCN(c1ncccn1)C2` as the compound, how does the INHIBITION read?
**A.** The INHIBITION was 33.4%.

**Q.** How did the INHIBITION turn out when `Cc1ccsc1CNC(=O)NC1CCCc2c1cnn2CCO` (stereo not drawn) was run?
**A.** Its INHIBITION is 13.4%.

**Q.** With `Cn1ccc(CN2CCC(CN3CCOCC3)CC2)cc1=O` as the compound, how does the INHIBITION read?
**A.** Its INHIBITION is 31.3%.

**Q.** Which INHIBITION does the source give for `CN(Cc1ccccc1F)Cc1cc2c(cc1Br)OCCO2` here?
**A.** The INHIBITION was 76.2%.

**Q.** With `O=C(NCC1CC1)[C@H]1CN(Cc2nccs2)C[C@H]2OCC[C@@H]12` as the compound, how does the INHIBITION read?
**A.** The INHIBITION was 17.7%.

**Q.** How did the INHIBITION turn out when `CN1CCN(C(=O)[C@H]2C[C@@H]3CN(c4ncc(F)cn4)C[C@@H]3N2C)CC1` was run?
**A.** Its INHIBITION is -1.15%.

**Q.** With `Cc1ccc(CN2CCNC(C(=O)NC3CC3)C2)cc1C` (stereo not drawn) as the compound, how does the INHIBITION read?
**A.** The INHIBITION was -2.25%.

**Q.** For `NC(=O)[C@H]1CCCN1C(=O)c1csc(-c2ccc(C(F)(F)F)cc2)n1`, which INHIBITION is on record?
**A.** Its INHIBITION is -2.25%.

**Q.** `CNc1cccc(C2CCN(C(C)=O)CC2)n1` was tested. Which INHIBITION did it give?
**A.** The INHIBITION was -9.51%.

**Q.** How did the INHIBITION turn out when `Cc1cnn(CCNCC(=O)NCCOc2ccc(Cl)cc2)c1` was run?
**A.** The INHIBITION was -0.96%.

**Q.** For `Cc1cnn(CCNCC(O)COc2cccc(C(F)(F)F)c2)c1` (stereo not drawn), which INHIBITION is on record?
**A.** Its INHIBITION is 37.4%.

**Q.** Which INHIBITION does the source give for `COc1ccc(F)cc1NC(=O)NCC1(C)COC1` here?
**A.** Its INHIBITION is 25.25%.

**Q.** How did the INHIBITION turn out when `COCc1cnc2n1CCN(C1CCC1)C2C` (stereo not drawn) was run?
**A.** The INHIBITION was 42.6%.

**Q.** With `Cc1cc(C)n(C2CCCN(C(=O)c3ccc(N(C)C)nn3)C2)n1` (stereo not drawn) as the compound, how does the INHIBITION read?
**A.** Its INHIBITION is 13.2%.

**Q.** With `CCc1nc(C2CCCN2C(=O)CCc2c(C)noc2Cl)no1` (stereo not drawn) as the compound, how does the INHIBITION read?
**A.** Its INHIBITION is 1.78%.

**Q.** With `Cc1cc(-c2c(C)c(-c3cnn(C)c3)nc(N)c2C#N)oc1C` as the compound, how does the INHIBITION read?
**A.** Its INHIBITION is 31.6%.

**Q.** Which INHIBITION does the source give for `Cc1nc(C)n(CC2CCCN(CCc3ccccn3)C2)n1` (stereo not drawn) here?
**A.** Its INHIBITION is 53.8%.

**Q.** Which INHIBITION does the source give for `CN(C)C[C@H]1OC[C@@H]2CCN(C(=O)c3ccco3)C[C@@H]21` here?
**A.** Its INHIBITION is -4.56%.

**Q.** Which INHIBITION does the source give for `COCCn1c2c(ccc1=O)CC(NS(C)(=O)=O)CC2` (stereo not drawn) here?
**A.** The INHIBITION was 58.6%.

**Q.** With `CC1CCN(C(CNC(=O)Cn2cccn2)c2cccs2)CC1` (stereo not drawn) as the compound, how does the INHIBITION read?
**A.** The INHIBITION was 32.3%.

**Q.** For `Cc1ccc(CN2C[C@@H]3CC[C@H]2CN(Cc2[nH]cnc2C)C3)o1`, which INHIBITION is on record?
**A.** Its INHIBITION is 24.9%.

**Q.** For `Cc1ccc(C(=O)N2C[C@H]3CCC[C@@]3(COCc3ccncc3)C2)cn1`, which INHIBITION is on record?
**A.** The INHIBITION was 43.9%.

**Q.** How did the INHIBITION turn out when `O=C(C1CCOCC1)N1CC[C@H]2[C@H]1CCN2c1nncs1` was run?
**A.** The INHIBITION was 40.8%.

**Q.** How did the INHIBITION turn out when `Cc1cc(CN2C[C@@H]3COC[C@@H](C(=O)N4CCCCO4)[C@@H]3C2)oc1C` was run?
**A.** Its INHIBITION is 33.4%.

**Q.** For `COCCC1(C(=O)O)CCCN(CCOCc2ccccc2)C1` (stereo not drawn), which INHIBITION is on record?
**A.** The INHIBITION was 27.9%.

**Q.** With `CNC(=O)CN1C(=O)CN(C(=O)COC)CCC(OC)c2ccccc21` (stereo not drawn) as the compound, how does the INHIBITION read?
**A.** Its INHIBITION is 48.7%.

**Q.** Which INHIBITION does the source give for `OCCOc1ccc(NCc2cccc3[nH]ccc23)cn1` here?
**A.** Its INHIBITION is 68.2%.

**Q.** How did the INHIBITION turn out when `CC1N(C)C(=O)COC12CCN(C(=O)Cc1ccsc1)CC2` (stereo not drawn) was run?
**A.** Its INHIBITION is 77.7%.

**Q.** Which INHIBITION does the source give for `Cn1nccc1CNS(=O)(=O)c1cc(F)ccc1Br` here?
**A.** Its INHIBITION is 6.02%.

**Q.** `CN(C)c1cc(C(=O)NCc2cccnc2-n2cncn2)ccn1` was tested. Which INHIBITION did it give?
**A.** The INHIBITION was 83.7%.

**Q.** How did the INHIBITION turn out when `CN(Cc1cccc(C(N)=O)c1)c1ncc(C(N)=O)cc1Cl` was run?
**A.** Its INHIBITION is 49.1%.

**Q.** Which INHIBITION does the source give for `O=C(CC1CN(Cc2ccccc2)CCO1)NC1CCCC1` (stereo not drawn) here?
**A.** Its INHIBITION is -15.8%.

**Q.** Which INHIBITION does the source give for `COc1cccc(C2c3c(n[nH]c3C)N=C3COC(=O)C32)c1O` (stereo not drawn) here?
**A.** The INHIBITION was 48%.

**Q.** For `CCN1CCNC(=O)C12CCN(C(=O)c1ccccn1)CC2`, which INHIBITION is on record?
**A.** The INHIBITION was -5.25%.

**Q.** For `Cc1nc(CN2CCCC(Cn3cncn3)C2)no1` (stereo not drawn), which INHIBITION is on record?
**A.** The INHIBITION was 34.7%.

**Q.** For `Cc1cc(C)n(-c2cncc(NCCNC(=O)c3cccnc3)n2)n1`, which INHIBITION is on record?
**A.** The INHIBITION was 31.9%.
